# Measured values: PubChem BioAssay (EPA / NIEHS)
# The source made the active and inactive calls. The calls were made as follows: active = hit-call score of the fitted dose curve at least 0.9, where 1 is the maximum; inactive = score below 0.9.
# Tested on: not listed separately
# Assay: ATG_Ets_CIS: Attagene CIS-FACTORIAL HepG2 Assay for human Erythroblast Transformation Specific (ETS) (AID 2282941)
# Details: HepG2 ETS cis-reporter transcription, actives raise or lower the signal
# How it was run: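 Cis-regulated reporter mRNA induction in HepG2 (transient transfection), 24 h exposure, RT-PCR plus capillary electrophoresis detection; DMSO serves as negative control and baseline.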
Compound,outcome,AC50
CCCSP(=S)(OCC)Oc1ccc(SC)cc1 (configuration not stated),inactive,–
COCC(=O)N(c1c(C)cccc1C)[C@H](C)C(=O)OC,inactive,–
Cc1cc(C)cc(C)c1,inactive,–
CCOP(=S)(OCC)SCSc1cc(Cl)ccc1Cl,inactive,–
C=CC(=O)[O][Sn]([CH2]CCC)([CH2]CCC)[CH2]CCC,inactive,–
N#CS,inactive,–
Cc1cccc(OP(=O)(Oc2cccc(C)c2)Oc2cccc(C)c2)c1,inactive,–
C1CN2CCN1CC2,inactive,–
COc1ccc([N+](=O)[O-])cc1O,inactive,–
CCC[N+](CCC)(CCC)CCC,inactive,–
O=c1nc(O)n(Cl)c(=O)n1Cl,inactive,–
O=NN1CCOCC1,inactive,–
O=C(O)CC(O)(CC(=O)O)C(=O)O,inactive,–
CCOP(=S)(OCC)SCS(=O)(=O)C(C)(C)C,inactive,–
CC(c1ccc(O)cc1)c1ccc(O)cc1,–,137 µM (active)
COc1nn(C(=O)NS(=O)(=O)c2ccccc2OC(F)(F)F)c(=O)n1C,inactive,–
CC(C)[N+](=O)[O-],inactive,–
CC1(C)[C@H](C(=O)O[C@H](C#N)c2cccc(Oc3ccccc3)c2)[C@@H]1/C=C(\Cl)C(F)(F)F,inactive,–
C=C(C)[C@@H]1CC=C(C=O)CC1,inactive,–
CC1CC(=O)O1 (configuration not stated),inactive,–

Compound,outcome,AC50
Brc1ccc(Br)cc1,inactive,–
CC(C)O.CC(C)O.OCCN(CCO)CCO.OCCN(CCO)CCO.[Ti],inactive,–
CCCCCCCCCCCCCl,inactive,–
CCOc1cc(C=O)ccc1O,inactive,–
O=S(=O)(C(Cl)(Cl)Cl)C(Cl)(Cl)Cl,inactive,–
CC(C)(C)c1ccccc1O,inactive,–
O=C(N[C@H]1CN2CCC1CC2)c1ccc2c(c1)OCCO2,inactive,–
O=C(Cc1ccccc1)OCCc1ccccc1,inactive,–
OCCN(CCO)CCO,inactive,–
OC[C@@H](O)[C@H]1O[C@@H]2O[C@H](C(Cl)(Cl)Cl)O[C@@H]2[C@H]1O,inactive,–
Oc1c(Cl)cc(Cl)cc1Cl,inactive,–
C[N+](C)(C)Cc1ccccc1,inactive,–
OC(Cc1ccccc1Cl)(Cn1[nH]cnc1=S)C1(Cl)CC1 (configuration not stated),inactive,–
CCCCS(=O)(=O)Cl,inactive,–
CC1(C)[C@H](/C=C2\CCSC2=O)[C@@H]1C(=O)OCc1coc(Cc2ccccc2)c1,inactive,–
C=CC(F)(C(F)(F)F)C(F)(F)C(F)(F)F (configuration not stated),inactive,–
O=C(CBr)c1ccc(O)cc1,inactive,–
C#CCOC(=O)/C=C(C)/C=C/CC(C)CCCC(C)C (configuration not stated),inactive,–
CC(C)(C1CCC(O)CC1)C1CCC(O)CC1 (configuration not stated),inactive,–

# Target: Hepatocyte nuclear factor 3-beta (Homo sapiens) (UniProt Q9Y261)
# Sequence (Q9Y261 whole entry, looked up): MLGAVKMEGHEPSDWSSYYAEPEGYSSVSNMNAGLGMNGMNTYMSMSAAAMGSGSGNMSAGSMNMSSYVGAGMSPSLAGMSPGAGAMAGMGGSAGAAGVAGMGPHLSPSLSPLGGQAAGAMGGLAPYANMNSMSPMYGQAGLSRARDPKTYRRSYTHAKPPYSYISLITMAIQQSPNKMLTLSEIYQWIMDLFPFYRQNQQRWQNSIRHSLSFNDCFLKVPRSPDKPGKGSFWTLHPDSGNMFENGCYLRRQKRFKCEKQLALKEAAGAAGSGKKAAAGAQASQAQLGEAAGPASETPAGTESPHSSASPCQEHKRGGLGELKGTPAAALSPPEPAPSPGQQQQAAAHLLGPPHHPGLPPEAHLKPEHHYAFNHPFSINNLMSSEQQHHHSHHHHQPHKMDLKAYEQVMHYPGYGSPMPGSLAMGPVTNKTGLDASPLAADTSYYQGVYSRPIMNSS
# Assay: ATG_FoxA2_CIS: Attagene CIS-FACTORIAL HepG2 Assay for human Forkhead box A2 (FOXA2) (AID 2282942)
# Details: HepG2 cis-reporter transcription factor activity, 24 h; actives raise or lower the signal
# How it was run: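 Transient MRTU transfection of HepG2 liver cells; 24 h treatment; total RNA → oligo(dT) RT → PCR → FAM primer extension → HpaI cut → CE. Bidirectional fit vs DMSO.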
Compound,outcome,AC50
CCCSP(=S)(OCC)Oc1ccc(SC)cc1 (configuration not stated),inactive,–
COCC(=O)N(c1c(C)cccc1C)[C@H](C)C(=O)OC,inactive,–
Cc1cc(C)cc(C)c1,inactive,–
CCOP(=S)(OCC)SCSc1cc(Cl)ccc1Cl,inactive,–
C=CC(=O)[O][Sn]([CH2]CCC)([CH2]CCC)[CH2]CCC,–,0.694 µM (active)
Cc1cccc(OP(=O)(Oc2cccc(C)c2)Oc2cccc(C)c2)c1,inactive,–
C1CN2CCN1CC2,inactive,–
COc1ccc([N+](=O)[O-])cc1O,inactive,–
CCC[N+](CCC)(CCC)CCC,inactive,–
O=c1nc(O)n(Cl)c(=O)n1Cl,inactive,–
O=NN1CCOCC1,inactive,–
CCOP(=S)(OCC)SCS(=O)(=O)C(C)(C)C,inactive,–
COc1nn(C(=O)NS(=O)(=O)c2ccccc2OC(F)(F)F)c(=O)n1C,inactive,–
CC(C)[N+](=O)[O-],inactive,–
CC1CC(=O)O1 (configuration not stated),inactive,–
Brc1ccc(Br)cc1,inactive,–
CCCCCCCCCCCCCl,inactive,–
CCOc1cc(C=O)ccc1O,inactive,–
O=S(=O)(C(Cl)(Cl)Cl)C(Cl)(Cl)Cl,inactive,–
O=C(Cc1ccccc1)OCCc1ccccc1,inactive,–
OCCN(CCO)CCO,inactive,–
OC[C@@H](O)[C@H]1O[C@@H]2O[C@H](C(Cl)(Cl)Cl)O[C@@H]2[C@H]1O,inactive,–
Oc1c(Cl)cc(Cl)cc1Cl,inactive,–
OC(Cc1ccccc1Cl)(Cn1[nH]cnc1=S)C1(Cl)CC1 (configuration not stated),inactive,–
CCCCS(=O)(=O)Cl,inactive,–
CC1(C)[C@H](/C=C2\CCSC2=O)[C@@H]1C(=O)OCc1coc(Cc2ccccc2)c1,inactive,–
C=CC(F)(C(F)(F)F)C(F)(F)C(F)(F)F (configuration not stated),inactive,–
O=C(CBr)c1ccc(O)cc1,inactive,–
C#CCOC(=O)/C=C(C)/C=C/CC(C)CCCC(C)C (configuration not stated),inactive,–
CC(C)(C1CCC(O)CC1)C1CCC(O)CC1 (configuration not stated),inactive,–

# Tested on: not listed separately
# Assay: ATG_FoxO_CIS: Attagene CIS-FACTORIAL HepG2 Assay for human Forkhead box O (FoxO) (AID 2282943)
# Details: HepG2 Attagene cis-reporter, FoxO element, mRNA; actives raise or lower the signal
# How it was run: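 24 h chemical exposure, HepG2 with transient cis-MRTU transfection. RNA extraction, oligo(dT) RT, reporter-specific PCR, primer-extension labelling, HpaI digestion, CE fragment analysis; bidirectional fit, DMSO baseline.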
row,Compound,outcome
1,CCCSP(=S)(OCC)Oc1ccc(SC)cc1 (configuration not stated),inactive
2,COCC(=O)N(c1c(C)cccc1C)[C@H](C)C(=O)OC,inactive
3,N#CS,inactive
4,Cc1cccc(OP(=O)(Oc2cccc(C)c2)Oc2cccc(C)c2)c1,inactive
5,C1CN2CCN1CC2,inactive
6,CCC[N+](CCC)(CCC)CCC,inactive
7,O=c1nc(O)n(Cl)c(=O)n1Cl,inactive
8,O=NN1CCOCC1,inactive
9,O=C(O)CC(O)(CC(=O)O)C(=O)O,inactive
10,CCOP(=S)(OCC)SCS(=O)(=O)C(C)(C)C,inactive
11,CC(c1ccc(O)cc1)c1ccc(O)cc1,inactive
12,COc1nn(C(=O)NS(=O)(=O)c2ccccc2OC(F)(F)F)c(=O)n1C,inactive
13,CC(C)[N+](=O)[O-],inactive
14,CC1(C)[C@H](C(=O)O[C@H](C#N)c2cccc(Oc3ccccc3)c2)[C@@H]1/C=C(\Cl)C(F)(F)F,inactive
15,C=C(C)[C@@H]1CC=C(C=O)CC1,inactive
16,CC1CC(=O)O1 (configuration not stated),inactive
17,Brc1ccc(Br)cc1,inactive

row,Compound,outcome
1,CC(C)O.CC(C)O.OCCN(CCO)CCO.OCCN(CCO)CCO.[Ti],inactive
2,CCCCCCCCCCCCCl,inactive
3,CCOc1cc(C=O)ccc1O,inactive
4,O=S(=O)(C(Cl)(Cl)Cl)C(Cl)(Cl)Cl,inactive
5,CC(C)(C)c1ccccc1O,inactive
6,O=C(N[C@H]1CN2CCC1CC2)c1ccc2c(c1)OCCO2,inactive
7,OCCN(CCO)CCO,inactive
8,OC[C@@H](O)[C@H]1O[C@@H]2O[C@H](C(Cl)(Cl)Cl)O[C@@H]2[C@H]1O,inactive
9,Oc1c(Cl)cc(Cl)cc1Cl,inactive
10,C[N+](C)(C)Cc1ccccc1,inactive
11,OC(Cc1ccccc1Cl)(Cn1[nH]cnc1=S)C1(Cl)CC1 (configuration not stated),inactive
12,CCCCS(=O)(=O)Cl,inactive
13,C=CC(F)(C(F)(F)F)C(F)(F)C(F)(F)F (configuration not stated),inactive
14,O=C(CBr)c1ccc(O)cc1,inactive
15,C#CCOC(=O)/C=C(C)/C=C/CC(C)CCCC(C)C (configuration not stated),inactive
16,CC(C)(C1CCC(O)CC1)C1CCC(O)CC1 (configuration not stated),inactive
